According to PubChem BioAssay AID1159580 (chemical genetic matrix, 2015):
Hit rate of the full screen: of about 5,500 compounds, about 2,000 (36%) were called active. Inconclusive results (about 18%) are left out. Cut-off read from the data, not from the text of the source: active = normalized growth mostly below about 0.91 (no sharp cut-off); inconclusive = no clear call, values can overlap the other calls; inactive = mostly above about 0.92. The list shows a part of the results.

Experiment: chemical genetic growth profiling, strain panel (AID 1159580);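 note: tested at 20 µM; growth read once vehicle control cultures reached saturation at 30 °C; 1 = growth at the plate median or of vehicle wells; lower values mean less growth of the strain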
Conditions: growth OD
[1] = S. cerevisiae deletion strains, locus YBR021W, strain FUR4, hits give low values
[2] = S. cerevisiae deletion strains, locus YBR229C, strain ROT2, hits give low values
[3] = S. cerevisiae deletion strains, locus YCL029C, strain bik1, hits give low values
[4] = S. cerevisiae deletion strains, locus YDL035C, strain GPR1, hits give low values
[5] = S. cerevisiae deletion strains, locus YDL074C, strain BRE1, hits give low values
[6] = S. cerevisiae deletion strains, locus YDL101C, strain DUN1, hits give low values
[7] = S. cerevisiae deletion strains, locus YDL185W, strain tfp1, hits give low values
[8] = S. cerevisiae deletion strains, locus YDL192W, strain arf1, hits give low values
[9] = S. cerevisiae deletion strains, locus YDR101C, strain arx1, hits give low values
[10] = S. cerevisiae deletion strains, locus YDR162C, strain NBP2, hits give low values
[11] = S. cerevisiae deletion strains, locus YDR318W, strain mcm21, hits give low values
[12] = S. cerevisiae deletion strains, locus YDR388W, hits give low values
[13] = S. cerevisiae deletion strains, locus YDR502C, strain sam2, hits give low values
[14] = S. cerevisiae deletion strains, locus YEL061C, strain CIN8, hits give low values
[15] = S. cerevisiae deletion strains, locus YER110C, hits give low values
[16] = S. cerevisiae deletion strains, locus YER155C, strain BEM2, hits give low values
[17] = S. cerevisiae deletion strains, locus YER167W, strain BCK2, hits give low values
[18] = S. cerevisiae deletion strains, locus YGL078C, strain dbp3, hits give low values
[19] = S. cerevisiae deletion strains, locus YGL086W, strain mad1, hits give low values
[20] = S. cerevisiae deletion strains, locus YGL248W, strain PDE1, hits give low values
[21] = S. cerevisiae deletion strains, locus YGR135W, strain pre9, hits give low values
[22] = S. cerevisiae deletion strains, locus YGR229C, strain SMI1, hits give low values
[23] = S. cerevisiae deletion strains, locus YGR252W, strain gcn5, hits give low values
[24] = S. cerevisiae deletion strains, locus YHR030C, strain SLT2, hits give low values
[25] = S. cerevisiae deletion strains, locus YHR079C, strain IRE1 (second series), hits give low values
[26] = S. cerevisiae deletion strains, locus YHR094C, strain hxt1, hits give low values
[27] = S. cerevisiae deletion strains, locus YHR129C, strain ARP1, hits give low values
[28] = S. cerevisiae deletion strains, locus YHR200W, strain rpn10, hits give low values
[29] = S. cerevisiae deletion strains, locus YIL066C, strain RNR3, hits give low values
[30] = S. cerevisiae deletion strains, locus YIL073C, strain SPO22, hits give low values
[31] = S. cerevisiae deletion strains, locus YIL125W, strain kgd1, hits give low values
[32] = S. cerevisiae deletion strains, locus YIR030C, strain dcg1, hits give low values
[33] = S. cerevisiae deletion strains, locus YJL095W, strain BCK1, hits give low values
[34] = S. cerevisiae deletion strains, locus YJL134W, strain LCB3, hits give low values
[35] = S. cerevisiae deletion strains, locus YJL168C, strain set2, hits give low values
[36] = S. cerevisiae deletion strains, locus YJL187C, strain SWE1 (second series), hits give low values
[37] = S. cerevisiae deletion strains, locus YJR043C, strain POL32, hits give low values
[38] = S. cerevisiae deletion strains, locus YKL009W, strain mrt4, hits give low values
[39] = S. cerevisiae deletion strains, locus YKL068W, hits give low values
[40] = S. cerevisiae deletion strains, locus YKL085W, strain MDH1 (second series), hits give low values
[41] = S. cerevisiae deletion strains, locus YKL085W, strain MDH1, hits give low values
[42] = S. cerevisiae deletion strains, locus YKL190W, strain CNB1, hits give low values
[43] = S. cerevisiae deletion strains, locus YKR001C, strain vps1, hits give low values
[44] = S. cerevisiae deletion strains, locus YLR039C, strain RIC1, hits give low values
[45] = S. cerevisiae deletion strains, locus YLR058C, strain SHM2, hits give low values
[46] = S. cerevisiae deletion strains, locus YLR102C, strain apc9, hits give low values
[47] = S. cerevisiae deletion strains, locus YLR262C, strain YPT6, hits give low values
[48] = S. cerevisiae deletion strains, locus YLR268W, strain sec22, hits give low values
[49] = S. cerevisiae deletion strains, locus YLR330W, strain CHS5, hits give low values
[50] = S. cerevisiae deletion strains, locus YLR342W, strain FKS1 (second series), hits give low values
[51] = S. cerevisiae deletion strains, locus YLR371W, strain rom2, hits give low values
[52] = S. cerevisiae deletion strains, locus YLR418C, strain cdc73, hits give low values
[53] = S. cerevisiae deletion strains, locus YML016C, strain PPZ1, hits give low values
[54] = S. cerevisiae deletion strains, locus YML032C, strain rad52, hits give low values
[55] = S. cerevisiae deletion strains, locus YML124C, strain tub3, hits give low values
[56] = S. cerevisiae deletion strains, locus YMR078C, strain ctf18, hits give low values
[57] = S. cerevisiae deletion strains, locus YMR223W, strain ubp8, hits give low values
[58] = S. cerevisiae deletion strains, locus YMR307W, strain GAS1, hits give low values
[59] = S. cerevisiae deletion strains, locus YNL067W, strain RPL9B, hits give low values
[60] = S. cerevisiae deletion strains, locus YNL233W, strain BNI4, hits give low values
[61] = S. cerevisiae deletion strains, locus YNL250W, strain rad50, hits give low values
[62] = S. cerevisiae deletion strains, locus YNL271C, strain bni1, hits give low values
[63] = S. cerevisiae deletion strains, locus YNL298W, strain CLA4, hits give low values
[64] = S. cerevisiae deletion strains, locus YNL307C, strain MCK1, hits give low values
[65] = S. cerevisiae deletion strains, locus YNL322C, strain KRE1, hits give low values
[66] = S. cerevisiae deletion strains, locus YNR052C, strain pop2, hits give low values
[67] = S. cerevisiae deletion strains, locus YOL006C, strain TOP1, hits give low values
[68] = S. cerevisiae deletion strains, locus YOL012C, strain htz1
[69] = S. cerevisiae deletion strains, locus YOL147C, strain pex11, hits give low values
[70] = S. cerevisiae deletion strains, locus YOR061W, strain CKA2, hits give low values
[71] = S. cerevisiae deletion strains, locus YOR069W, strain VPS5, hits give low values
[72] = S. cerevisiae deletion strains, locus YOR136W, strain idh2, hits give low values
[73] = S. cerevisiae deletion strains, locus YOR144C, strain elg1, hits give low values
[74] = S. cerevisiae deletion strains, locus YOR184W, strain ser1, hits give low values
[75] = S. cerevisiae deletion strains, locus YOR316C, strain cot1, hits give low values
[76] = S. cerevisiae deletion strains, locus YPR119W, strain clb2, hits give low values
[77] = S. cerevisiae deletion strains, locus YPR141C, strain kar3, hits give low values
[78] = S. cerevisiae deletion strains, locus YPR163C, strain tif3, hits give low values
[79] = S. cerevisiae deletion strains, locus YPR167C, strain met16, hits give low values
[80] = S. cerevisiae deletion strains, strain wtn01, hits give low values

Measured: normalized growth

NC(N)=NCCCC(NC(=O)C(N)Cc1ccc(O)cc1)C(=O)O (stereo not drawn)
inactive: S. cerevisiae deletion strains, locus YAL013W, strain DEP1, hits give low values 1.03 | [2] 0.998 | [3] 0.969 | [4] 1.04 | [5] 1.03 | [6] 0.989 | [7] 0.962 | [8] 0.994 | [9] 0.989 | [10] 1.02 | [11] 0.991 | [12] 0.989 | [13] 0.987 | [14] 0.988 | [15] 0.971 | [16] 0.99 | [17] 1.01 | [18] 1 | [19] 0.981 | [20] 0.997 | [21] 1 | [22] 1.05 | [23] 1.23 | [24] 0.994 | [25] 0.968 | [26] 0.985 | [27] 0.99 | [28] 0.981 | [29] 1.01 | [30] 0.924 | [31] 0.995 | [32] 0.996 | [33] 0.988 | [34] 0.992 | [35] 0.989 | [36] 0.99 | [37] 1.08 | [38] 0.938 | [39] 0.968 | [40] 0.988 | [41] 0.988 | [42] 0.993 | [43] 0.982 | [44] 1 | [45] 0.991 | [46] 0.972 | [47] 1 | [48] 0.97 | [49] 0.988 | [50] 1.05 | [51] 0.99 | [52] 1.07 | [53] 0.992 | [54] 0.996 | [55] 0.995 | [56] 0.997 | [57] 1.03 | S. cerevisiae deletion strains, locus YMR263W, strain SAP30, hits give low values 0.983 | [58] 1.31 | [59] 0.968 | [60] 1 | [61] 0.951 | [62] 1 | [63] 0.995 | [64] 0.985 | [65] 1 | [66] 0.976 | [67] 1.04 | [68] 1.32 | [69] 0.991 | [70] 0.988 | [71] 0.989 | [72] 0.978 | [73] 0.995 | [74] 0.984 | [75] 0.979 | [76] 0.988 | [77] 0.969 | [78] 1 | [79] 0.997 | [80] 0.964
active: [1] 1.25 [resistant]

NC(N)=NCCC[C@@H](NC(=O)[C@@H](N)Cc1ccc(O)cc1)C(=O)O
inactive: [1] 1.01 | [2] 1.01 | [3] 1.01 | [4] 1.02 | [5] 1.01 | [6] 1 | S. cerevisiae deletion strains, locus YDL134C, strain PPH21, hits give low values 1.01 | [7] 1.01 | [8] 1.01 | [9] 0.996 | S. cerevisiae deletion strains, locus YDR150W, strain NUM1, hits give low values 1.01 | [10] 1 | [11] 1.01 | [12] 1.01 | [13] 1.02 | [14] 1.01 | [15] 1.02 | [16] 1.01 | [17] 1.01 | [18] 1.01 | [19] 1 | [20] 1.01 | S. cerevisiae deletion strains, locus YGR078C, strain PAC10, hits give low values 0.996 | [21] 1.01 | [22] 0.997 | [23] 0.99 | [24] 1.01 | [25] 1.01 | [26] 1.01 | [27] 1 | [28] 1.01 | [29] 1.01 | [30] 1.03 | [31] 1.01 | [32] 1.01 | [33] 0.996 | [34] 1.01 | [35] 1.01 | [36] 1.01 | [37] 1.01 | [38] 0.997 | [39] 1.01 | [40] 1.01 | [41] 1.01 | [42] 1.01 | [43] 0.993 | [44] 1.03 | [45] 1.01 | [46] 1.01 | [47] 0.992 | [48] 1.01 | [49] 1.01 | [50] 1.02 | [51] 1.01 | [52] 1.02 | [53] 1 | [54] 1.02 | [55] 1.01 | [56] 1.01 | [57] 1.01 | [58] 0.979 | [59] 1.01 | S. cerevisiae deletion strains, locus YNL153C, strain GIM3, hits give low values 0.993 | [60] 1.01 | [61] 0.998 | [62] 1.01 | [63] 1.01 | [64] 1.01 | [65] 1.01 | [66] 1.02 | [67] 1.03 | [68] 1.88 | [69] 1.01 | [70] 1.01 | [71] 1.01 | [72] 1 | [73] 1.01 | [74] 1.01 | [75] 1.01 | S. cerevisiae deletion strains, locus YPL055C, strain LGE1, hits give low values 1 | [76] 1.01 | [77] 1.01 | [78] 1.02 | [79] 1.01 | [80] 0.999 | S. cerevisiae strains, strain wild type, hits give low values 1
